For twelve compounds, Potency results are on record in PubChem BioAssay (NCATS).

Records with an inconclusive call do not appear. Entries that show only a call come without a potency. Active and inactive are the calls of the source. Calls follow the shape of the dose curve; as a rule, active = well fitted inhibition curve with a large enough effect; inconclusive = small, poorly fitted or top-dose-only effect; inactive = flat fitted curve, though single readings scatter.
Potency is read from the fitted curve at half-maximal effect.

This assay in a line: Primary qHTS for inhibitors of nuclear receptor binding SET domain protein 2 (NSD2) in an isogenic RCH-ACV NSD2 p.E1099K mutant (9B) (AID 1645876). Also: nearly all actives have a fitted effect of over 70% in size. Conditions: RCH-ACV (leukaemia line) NSD2 E1099K (9B) viability, CellTiter-Glo, 72 h; series mostly up to 44.9 µM. On the technique in general: Quantitative high-throughput screening tests each substance at several concentrations.
As to `Clc1cccc(C(c2ccc3nc[nH]c3c2)n2ccnc2)c1` (configuration not stated), the Potency entry was “inactive”.
On to `NS(=O)(=O)c1ccc(Cl)c(S(N)(=O)=O)c1`, for which the Potency entry was “inactive”.
As for `CN(C)CCN1C(=O)c2ccccc2N(C)c2ccccc21`, the entry is “inactive”.
Regarding `Cn1c(=O)c2[nH]c(Br)nc2n(C)c1=O`, the Potency entry was “inactive”.
`CC(=O)O[C@H]1C[C@@H]2CC[C@@H]3[C@H](CC[C@@]4(C)[C@H]3C[C@H]([N+]3(C)CCCCC3)[C@@H]4OC(C)=O)[C@@]2(C)C[C@@H]1N1CCCCC1`: the Potency result is “inactive”.
As for `C[C@H]1O[C@@H](O[C@H]2CC[C@@]3(C)[C@H](CC[C@@H]4[C@@H]3C[C@@H](O)[C@]3(C)[C@@H](C5=CC(=O)OC5)CC[C@]43O)C2)C[C@H](O)[C@@H]1O[C@H]1C[C@H](O)[C@H](O[C@H]2C[C@H](O)[C@H](O[C@@H]3O[C@H](CO)[C@@H](O)[C@H](O)[C@H]3O)[C@@H](C)O2)[C@@H](C)O1`, the figure is 66.8 nM (active); as for `CN1CCC(OC(c2ccccc2)c2ccccc2)CC1`, “inactive”.
In the case of `CCN1CCN(C(=O)N[C@@H](C(=O)N[C@@H]2C(=O)N3C(C(=O)O)=C(CSc4nnnn4C)CS[C@H]23)c2ccc(O)cc2)C(=O)C1=O` it was “inactive”; in that of `O=S(=O)(O)c1ccc(O)cc1`, “inactive”; in that of `N[C@H](C(=O)O)[C@@H](O)c1ccc(O)c(O)c1`, “inactive”.
As for `O=C(Nc1ccc([N+](=O)[O-])cc1)Nc1ccc([N+](=O)[O-])cc1`, the entry is “inactive”.
Regarding `C[C@@H](O)[C@H]1C(=O)N2C(C(=O)O)=C(S[C@@H]3CN[C@H](CNS(N)(=O)=O)C3)[C@H](C)[C@H]12`, the Potency result is “inactive”.
